From PubChem
This is a sample that favours compounds with a hit; in the whole collection about 7.3% have one here.
FLuc counter: qHTS profiling assay for firefly luciferase inhibitor/activator using purifed enzyme and Km concentrations of substrates (counterscreen for miR-21 project). Luciferin 4-monooxygenase (Photinus pyralis), P08659. purified FLuc, Km substrates, luminescence inhibition. Potency, µM (highest dose often 57.5 µM), for the others: at the top dose activity change, negative = inhibition, actives largely listed as inhibitors. 360,000 compounds, 6.9% hits. AID 588342, 2011;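 further: plate controls were vehicle for no effect and reference inhibitor for full effect; nearly all actives have a fitted effect of over 55% in size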
Target sequence (P08659 whole entry, looked up): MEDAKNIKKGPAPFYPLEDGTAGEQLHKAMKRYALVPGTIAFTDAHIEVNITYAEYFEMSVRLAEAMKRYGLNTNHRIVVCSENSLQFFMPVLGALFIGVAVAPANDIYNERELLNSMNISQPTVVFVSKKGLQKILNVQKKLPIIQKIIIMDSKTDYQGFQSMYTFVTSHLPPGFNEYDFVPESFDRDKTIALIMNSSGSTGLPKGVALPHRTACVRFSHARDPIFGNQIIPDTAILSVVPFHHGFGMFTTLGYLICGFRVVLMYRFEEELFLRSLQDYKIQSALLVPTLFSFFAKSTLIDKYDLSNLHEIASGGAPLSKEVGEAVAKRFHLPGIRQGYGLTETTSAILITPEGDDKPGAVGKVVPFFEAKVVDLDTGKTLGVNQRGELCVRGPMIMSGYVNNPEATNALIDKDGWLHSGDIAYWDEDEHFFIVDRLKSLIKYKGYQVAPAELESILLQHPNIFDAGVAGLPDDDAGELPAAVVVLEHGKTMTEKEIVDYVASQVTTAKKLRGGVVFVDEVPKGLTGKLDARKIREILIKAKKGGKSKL
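Purified P. pyralis luciferase, 10 nM final, with Km-level 10 uM D-luciferin and 10 uM ATP in 50 mM Tris acetate pH 7.5, 10 mM Mg acetate, 0.01% Tween-20, 0.05% BSA; 6-point qHTS titration about 60 µM downward; luminescence read.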
NPC1 prom act: qHTS Assay for NPC1 Promoter Activators. Huh7 NPC1 promoter luciferase reporter, 24 h. Potency, µM (series often up to 9.22 µM), for inactives: at the top dose activation, most hits filed as activators. 320,000 compounds, 2.4% hits. AID 485313, 2010; further: % of control where 0% means no effect; nearly all actives have a fitted effect of over 60% in size
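Huh7 cells stably carrying NPC1 promoter–luciferase, plated in Opti-MEM with 10% FBS for 2 h, were exposed to compound in DMSO for 24 h at 37 °C; luciferase reagent was added for 10 min and luminescence read.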
Rab9 prom act: qHTS Assay for Rab9 Promoter Activators; Huh7 Rab9 promoter-luciferase reporter, luminescence, 24 h; Potency, µM (series often up to 9.22 µM), without a hit: at the highest dose activation, negative = inhibition, most hits filed as activators; 320,000 compounds, 2.8% hits; AID 485297, 2010; further: % of control where 0% means no effect; nearly all actives have a fitted effect of over 60% in size
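Huh7 cells stably carrying Rab9 promoter–luciferase reporter, plated 1500 cells/well, compound added after 2 h and incubated 24 h at 37 °C; luciferase luminescence then read after 10 min with detection reagent.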
ELG1 genotox: qHTS screen for small molecules that induce genotoxicity in human embryonic kidney (HEK293T) cells expressing luciferase-tagged ELG1 | 330,000 compounds, 1.3% hits | HEK293T ELG1-luciferase reporter, luminescence, 16 h | AID 504466, 2011 | Potency, µM (titrated, usually from 46 µM), for the others: at the top dose activity change, positive = activation, usual class: activators; further: % of control where 0% means no effect; nearly all actives have a fitted effect of over 60% in size
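16 hr compound incubation (37 °C, 5% CO2) of HEK293T cells carrying luciferase-tagged ELG1; luciferase then measured by ONE-Glo luminescence after 30 min at RT.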
SMN2 splice up: qHTS Assay for Enhancers of SMN2 Splice Variant Expression; HEK293 SMN2-luciferase splicing reporter, luminescence, 30-36 h; Potency, µM (top dose mostly 46.1 µM), inactives show at the highest dose activity change, positive = activation, most hits filed as activators; 210,000 compounds, 2.8% hits; further: % of control where 0% means no effect; nearly all actives have a fitted effect of over 55% in size
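HEK293 cells carry an SMN2 […]–luciferase reporter in which exon 7 inclusion puts luciferase in frame. Cells were plated 10-12 h before compound addition, then incubated 30-36 h at 37C. ONE-Glo luminescence was read; sodium butyrate at 4.5 mM final served as control.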
Luc counter: Counterscreen for Luciferase (Kinase-Glo TM) Inhibition | Luciferin 4-monooxygenase (Photuris pensylvanica), Q27757 | Kinase-Glo luciferase, ATP luminescence, 8 min | Potency, µM (highest dose often 38.3 µM), inactives show at the top dose activity change, negative = inhibition, hits mostly inhibitors | 200,000 compounds, 0.28% hits | AID 1379, 2008; further: on the % scale 0 is the no-effect control and ±100 the full control effect; nearly all actives have a fitted effect of over 60% in size
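Compound is pinned into ATP-containing buffer (10 uM ATP, imidazole pH 7.2, 7 mM MgCl2). Kinase-Glo luciferase reagent is then added. Light output is recorded following an 8-min room-temperature incubation.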
* marks the source's active call; other numbers are inactive results; ? = inconclusive; . = no result given. The call rests on the fitted dose curve; in most records, active means well fitted curve in the direction sought with a large enough effect; inconclusive means small, poorly fitted or top-dose-only effect, or another doubt; inactive means no such curve, though single readings can be large; an effect the other way counts as inactive or inconclusive. Potency means the concentration at half of the fitted maximal effect.

SMILES	FLuc counter	NPC1 prom act	Rab9 prom act	ELG1 genotox	SMN2 splice up	Luc counter
Cc1ccc(-c2cc(C(=O)N/N=C/c3ccoc3)c3ccccc3n2)cc1	4.8µM*	-8%	-7%	-3%	.	.
O=C(N/N=C/c1cccnc1)c1cc(Br)ccc1O	4.8µM*	3.2µM*	4µM*	?	.	.
COc1cc(-c2nc(-c3cccnc3)no2)cc(OC)c1OC	-7%	1%	-4%	-2%	-6%	-1%
CCOc1cccc(/C=N/NC(=O)c2ccc3c(c2)OCCO3)c1O	2.4µM*	-30%	-41%	?	.	.
CCN1CCN(C(C)C(=O)NC2CCCCC2)CC1 (stereo not given)	0%	-8%	-2%	2%	.	.
Cc1cc(-c2nnco2)c(C)n1-c1ccccc1	12µM*	?	?	11µM*	?	-2%
C=CCc1c(C)c(C#N)c2nc3ccccc3n2c1NCCN(C)C	2%	-1%	5%	-1%	-16%	-2%
COC(=O)c1sccc1NC(=O)Nc1ccc(Cl)c(Cl)c1	?	-2%	-3%	18%	13µM*	-23%
COc1ccc(C2C(C#N)=C(N)N(Nc3ccccc3)C3=C2C(=O)CC(C)(C)C3)cc1C (stereo not given)	1%	-11%	1%	-8%	11%	-2%
O=C(O)c1ccc(CSc2nc3ccc(NC(=O)c4ccccc4C(=O)O)cc3s2)cc1	17µM*	-5%	-5%	-1%	19%	3%
Nc1nc(-c2ccccc2)cn1/N=C/c1ccccc1	15µM*	-9%	0%	?	.	.
COc1ccc(-n2nnc3c(SCC(=O)Nc4ccc5c(c4)OCCO5)ncnc32)cc1	7.6µM*	4%	1%	9%	21%	-9%
CCOc1ccc(S(=O)(=O)Nc2ccc(C(=O)N/N=C(\C)c3ccc(-n4ccnc4)cc3)cc2)cc1	-15%	-1%	-3%	-4%	-9%	2%
CSC1=NC(=O)/C(=C/c2ccc(SC)cc2)S1	9.5µM*	-1%	6%	8%	-13%	-2%
S=C(NCc1ccc(Cl)cc1)Nc1ccccc1	-14%	-1%	-9%	0%	-26%	6%
Cc1ccc2c(COC(=O)c3ccccc3Br)cc(=O)oc2c1	2.7µM*	?	3%	15µM*	.	.
O=C(c1ccccc1)N1N=C(c2ccco2)CC1c1cccs1 (stereo not given)	0%	-3%	1%	6%	.	.
CSC1=NNC(c2ccc(C(C)(C)C)cc2)=NN1	12µM*	?	?	19%	.	.
O=P(Cc1ccncc1)(c1ccccc1)c1ccccc1	0%	0%	-2%	-6%	-6%	1%
O=C(O)c1ccccc1NS(=O)(=O)c1ccc2ccccc2c1	15µM*	1%	8%	12%	.	.
Cc1ccccc1Nc1c(-c2ccc(N3CCOCC3)cc2)nc2cnccn12	1.5µM*	?	?	?	.	.
Cc1ccc(C(=O)Nc2cnc3ccccc3c2)cc1	0.076µM*	?	?	?	.	?
COc1ccc(OCc2cc(C(=O)NCC(C)(C)N3CCOCC3)no2)c(Cl)c1	?	4%	17%	-3%	.	.
Nc1cccc(Nc2ccccc2)c1	-13%	-3%	-1%	0%	.	3%
COc1cccc(NC(=O)C2=COCCO2)c1	?	?	3.2µM*	?	.	.
COc1ccc(C)cc1NC(=O)c1ccc2c(Cl)c3c(nc2c1)CCC3	1.7µM*	.	.	.	-10%	.
